In the library only some 2.4% were active in any assay of this set; here they are far more common.
D2 PAM-1: positively modulates the human D2 dopamine receptor allosterically | actives 0.34% (n = 340,000) | potentiation, % at 10 µM | AID 485347 | HEK293 T-REx D2, calcium flux, EC20 dopamine potentiation;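 active means potentiation over 3 SD above the plate norm, cut at about 30% in these data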; further: 0% is about no effect
Target sequence (P14416 whole entry, looked up): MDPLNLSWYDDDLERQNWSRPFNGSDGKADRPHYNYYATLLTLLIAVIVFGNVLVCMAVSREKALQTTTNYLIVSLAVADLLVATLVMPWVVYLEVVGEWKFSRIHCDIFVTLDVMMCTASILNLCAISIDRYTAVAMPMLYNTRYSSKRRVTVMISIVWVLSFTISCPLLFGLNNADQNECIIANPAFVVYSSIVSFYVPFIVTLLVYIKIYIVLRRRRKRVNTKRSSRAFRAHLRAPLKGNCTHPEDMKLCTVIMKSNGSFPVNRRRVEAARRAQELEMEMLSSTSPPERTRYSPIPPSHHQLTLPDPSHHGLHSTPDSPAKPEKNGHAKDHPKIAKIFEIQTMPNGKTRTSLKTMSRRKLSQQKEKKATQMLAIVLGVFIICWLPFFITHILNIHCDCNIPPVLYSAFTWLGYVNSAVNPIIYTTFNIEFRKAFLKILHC
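Cells plated with tetracycline inducer and held overnight at 30 C; calcium dye loaded 30–90 min at room temperature; baseline taken, compound added and read 180 s; EC20 dopamine then added and read 180 s.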
D2 ag-1: agonists of human D2 dopamine receptor (beta-arrestin). actives 0.084% (n = 360,000). activation, % (concentration not given with the values). DiscoveRx PathHunter D2 beta-arrestin, luminescence, 90 min; 100% = 57 uM dopamine signal. P14416; in the data active means activation above about 40%; inconclusive means between about 15% and that limit
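DiscoveRx PathHunter D2 beta-arrestin cells (2,100/well) attached overnight, then compound-stimulated 90 min at 37 C in HBSS/10 mM HEPES/0.1% Tween-20 buffer; beta-galactosidase complementation read by luminescence after 1 h at ambient temperature. Dopamine 57 uM final (EC100) as control.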
D2 ag-2: activates the human D2 dopamine receptor | P14416 | HEK293 T-REx D2 cells, calcium flux agonist mode | activation, % at 2 µM | actives 0.53% (n = 340,000) | AID 485358;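 active means activation over 3 SD above normal in the single-dose calcium agonist read, cut at about 30% in these data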; further: 0% is about no effect
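In this primary screen, compounds producing a positive calcium signal within 180 s of addition to tetracycline-induced, force-coupled HEK293 Trex D2 cells are flagged; cells are dye-loaded with a no-wash calcium kit beforehand.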
D2 PAM-2: positive allosteric modulators of human D2 dopamine receptor. AID 624464. DiscoveRx D2 beta-arrestin cells, luminescence, 90 min; 100% = 57 uM dopamine signal. actives 0.23% (n = 360,000). potentiation, % (test concentration not listed); in the data active means potentiation above about 50%; inconclusive means mostly about 30% to 49%
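PathHunter D2 cells, attached overnight at 37 deg C, received compound in DMSO plus dopamine at EC20 (50 nM final) for 90 min at 37 deg C. Beta-arrestin recruitment was read as luminescence after 1 h with detection reagent at ambient temperature.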
D2 antag: antagonists of human D2 dopamine receptor. HEK293 TREx D2 cells, calcium flux, dopamine EC80. inhibition, % at 10 µM. actives 2% (n = 340,000). AID 485344; in the data active means inhibition above about 30%; inactive means below that, where a call was filed; further: 0% is about no effect
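Dopamine at EC80 is the agonist stimulus; test compounds precede it by 180 s. Calcium flux read kinetically in a force-coupled, inducible HEK293 T-REx D2 cell line.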
Active calls of the source: *; ? = inconclusive; . = no result shown.

SMILES | D2 PAM-1 | D2 ag-1 | D2 ag-2 | D2 PAM-2 | D2 antag
COc1cc(C(=O)N/N=C(\C)Cc2ccccc2)cc(OC)c1OC | . | 1 | . | -7 | .
COc1cc(C(=O)O/N=C2\C=CC(=O)C(C)=C2)cc(OC)c1OC | -4 | 13 | 1 | 28 | -1
COc1ccc(NC(=O)c2cnc(N3CCCCC3)c3ccccc23)cc1Cl | . | . | 1 | . | .
O=C(CSc1ccc(-c2ccc(F)cc2)nn1)NCCc1ccccc1 | 3 | 0 | 0 | -7 | 5
COc1ccc(OCC(=O)Nc2ccccc2C(=O)OCc2cc(=O)n3nc(C)sc3n2)cc1 | 2 | . | . | . | .
CCC(C)C(NC(N)=O)C(=O)NC1CCC(C)CC1 (stereo not given) | 14 | . | 2 | . | 33*
O=C(CCN1CCC(c2ccccc2)C1)c1cccs1 (stereo not given) | -23 | -1 | 0 | -16 | 11
COc1ccc(Nc2nc(N)nc(CSc3nnc(N)s3)n2)cc1 | -7 | 1 | -1 | -5 | 38*
COc1ccc(O)c(C(=O)c2cc(C(=O)NCCc3ccccc3)c(=O)n(CCc3ccccc3)c2)c1 | 4 | 14 | 2 | 69* | -8
O=C(Nc1ccccc1N1CCN(c2ccccc2)CC1)C12CC3CC(CC(C3)C1)C2 | 32* | 1 | 0 | 7 | 1
O=C(c1ccco1)N1CCN(C(=S)Nc2ccc(F)cc2)CC1 | 6 | -1 | 0 | -5 | 6
O=C(Nc1ccccc1C(=O)NC1CCCCC1)c1ccccc1 | 11 | -1 | -1 | -1 | -8
COc1ccc(COCC(O)CN2CCCCC2)cc1OC (stereo not given) | 1 | -2 | -2 | -7 | -15
CCOC(=O)N1CCN(C(=O)Nc2ccccc2)CC1 | -2 | -2 | 0 | -3 | 31*
COc1ccc(/C=C/c2onc(C)c2S(=O)(=O)N2CCC(C(=O)N3CCCCCC3)CC2)cc1 | 34* | -4 | 0 | -20 | -8
O=C(CSc1nnc(-c2ccccc2)c(-c2ccccc2)n1)N1CCc2ccccc21 | -2 | 0 | -1 | -4 | 69*
CC(C)Oc1ccc(C2CC(=O)N(c3ccc(N(C)C)cc3)C2=O)cc1 (stereo not given) | -6 | -3 | 0 | -2 | 34*
CCOC(=O)c1cc(-c2ccc(OC)cc2)n(CCC(=O)NCCc2ccccc2)c1C | 18 | . | 1 | . | .
FC(F)(F)c1ccccc1/C=N/N1CCN(Cc2ccccc2)CC1 | -21 | 0 | -1 | -21 | 30*
Cc1ccccc1NC1=NC(=S)N(CC(N)=O)C12CCOC(C)(C)C2 (stereo not given) | -8 | -3 | 1 | -6 | 44*
CC(OCC(O)CN(C)CCOc1ccccc1)c1ccc(Cl)cc1 (stereo not given) | -23 | 6 | 32* | 17 | 26
O=C(Nc1ccc2nc(SCC(=O)N3CCc4ccccc43)sc2c1)c1ccccc1 | . | . | 0 | . | .
CCOC(=O)c1c(-c2ccc(OC)cc2)cn2ccccc12 | -1 | -3 | -1 | -13 | 62*
Cc1oc(-c2ccccc2F)nc1CS(=O)(=O)CC(=O)NCCCN1CC(C)CC(C)C1 (stereo not given) | -4 | -7 | -1 | -31 | 48*
O=C(Nc1ccccc1)O[C@@H]1C[C@H]2CCC(=O)N3CC[C@@H](C1)[C@@H]23 | 4 | . | 0 | . | -1
SMILES | D2 PAM-1 | D2 ag-1 | D2 ag-2 | D2 PAM-2 | D2 antag
Cc1ccc(CSC2=NCCN2S(=O)(=O)c2ccc(C)cc2)cc1 | . | -2 | . | -7 | .
Cc1ccc(C)c(Cn2c(=O)n(C(C)C)c(=O)c3oc4ccccc4c32)c1 | -3 | . | 0 | . | .
COc1cc(/C=C/CN2CCC(Oc3ccc(C(=O)N4CCCC4)cc3)CC2)ccc1O | -10 | -2 | 0 | -22 | 3
CC(=O)NCCn1c(SCc2ccc(C)cc2)nc2ccccc2c1=O | -1 | -2 | 0 | 7 | -4
CC(C)(C)OC(=O)NCCCCCNC(=O)c1nc[nH]c1C(=O)NCC(=O)OCc1ccccc1 | . | ? | . | 52* | .
O=C(N/N=C/c1cccc(Oc2ccccc2)c1)c1cc[n+]([O-])cc1 | 4 | -1 | -1 | -3 | 14
O=[N+]([O-])c1ccccc1OCCCN1CCc2ccccc2C1 | -9 | 5 | 0 | -26 | 75*
O=C(NNC(=O)c1cc2ccccc2o1)c1ccc(F)cc1 | -3 | -2 | -1 | -15 | 8
COc1ccc(/C=N/NS(=O)(=O)c2ccccc2)cc1OS(=O)(=O)c1ccc(C)cc1 | 3 | -6 | 0 | -22 | 32*
CN1/C(=C\C=C2/SC(=S)NC2=O)C(C)(C)c2ccccc21 | -8 | -11 | 41* | -14 | 16
O=C(NCCC1CCCCN1S(=O)(=O)c1cccs1)C(=O)NCc1ccccc1 (stereo not given) | 3 | 2 | 0 | 17 | -4
O=C(c1cc2ccccc2[nH]1)N(Cc1cccnc1)CC1CCCN(C2CCCCC2)C1 (stereo not given) | -12 | 0 | 0 | -26 | 39*
CCCn1c(C(=O)OC)cc2c1ccn2-c1ccc(F)cc1 | 32* | -3 | 1 | 8 | 10
Cc1ccc(S(=O)(=O)Nc2cccc(-c3ccc(N4CCCCCC4)nn3)c2)cc1 | -9 | -6 | . | -10 | .
COc1ccccc1C(=O)N(CCN(C)C)c1nc2cc(C)cc(C)c2s1 | -17 | -1 | 0 | -20 | 38*
Cc1c(CCC(=O)O)c(=O)oc2c(C)c(OCc3cc4c(cc3Cl)OCO4)ccc12 | -4 | -18 | 0 | -2 | 3
Cc1cc(C)c(C(=O)c2ccc(C(=O)NC(C)(C)C)cc2)c(C)c1 | 0 | -1 | 0 | -2 | 40*
CCOc1ccc(N(CC)C(=O)c2cc3c(s2)-c2ccccc2OC3)cc1 | -5 | . | 1 | . | .
CCOc1ccc(NC(=O)CN(C)Cc2ccc3c(c2)OCO3)cc1S(=O)(=O)N1CCCC1 | -22 | 6 | 0 | -1 | 58*
COc1ccc(Cc2nnc(SCC(=O)N(C)c3ccccc3)o2)cc1 | 2 | 4 | -1 | -3 | 66*
O=C1CC(c2ccccc2C(F)(F)F)c2c(c3ccccc3[nH]c2=O)O1 (stereo not given) | -10 | . | 0 | . | .
CCOc1ccc2nc(NC(=O)c3cc(=O)c4cc(C)cc(C)c4o3)sc2c1 | 4 | . | 2 | . | .
CC(=O)Nc1ccccc1-c1nc2ccccc2n(CC(=O)Nc2ccc(C)c(Cl)c2)c1=O | -1 | . | . | . | .
CCOC(=O)N1CCN(CCC(=O)Nc2ccc(OC)cc2OC)CC1 | -16 | -1 | 34* | -33 | 36*
COC(=O)c1ccc2c(c1O)C(=O)c1ccccc1C2=O | 0 | 14 | 1 | 107* | 10
CCOC(=O)N1CCC(NC(=O)C(NS(=O)(=O)c2cccc3nsnc23)c2ccccc2)CC1 (stereo not given) | 1 | 4 | -1 | -6 | 7
COC(=O)C1CCN(S(=O)(=O)c2cc3c4c(c2)CCN4C(=O)CC3)CC1 | -2 | -2 | 1 | -1 | -10
